# Measured values reported in PubChem BioAssay (EPA / NIEHS).
# Results filed as inconclusive are left out. Activity calls are given as the source filed them. How the source made its calls, unless noted: active means hit-call score of the fitted dose curve at least 0.9, where 1 is the maximum; inconclusive means response in the unintended direction; inactive means score below 0.9.
# Tests used:
# PGR (gene 5241) = PGR (gene 5241) (UniProt P06401); experiment: NVS_NR_hPR: NovaScreen (NVS) Nuclear Receptor Binding Assay for human Progestron Receptor (PR) (AID 2283360);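 further: active means loss of bound radioligand signal versus DMSO baseline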
# Sequence of PGR (gene 5241) (P06401 whole entry, looked up): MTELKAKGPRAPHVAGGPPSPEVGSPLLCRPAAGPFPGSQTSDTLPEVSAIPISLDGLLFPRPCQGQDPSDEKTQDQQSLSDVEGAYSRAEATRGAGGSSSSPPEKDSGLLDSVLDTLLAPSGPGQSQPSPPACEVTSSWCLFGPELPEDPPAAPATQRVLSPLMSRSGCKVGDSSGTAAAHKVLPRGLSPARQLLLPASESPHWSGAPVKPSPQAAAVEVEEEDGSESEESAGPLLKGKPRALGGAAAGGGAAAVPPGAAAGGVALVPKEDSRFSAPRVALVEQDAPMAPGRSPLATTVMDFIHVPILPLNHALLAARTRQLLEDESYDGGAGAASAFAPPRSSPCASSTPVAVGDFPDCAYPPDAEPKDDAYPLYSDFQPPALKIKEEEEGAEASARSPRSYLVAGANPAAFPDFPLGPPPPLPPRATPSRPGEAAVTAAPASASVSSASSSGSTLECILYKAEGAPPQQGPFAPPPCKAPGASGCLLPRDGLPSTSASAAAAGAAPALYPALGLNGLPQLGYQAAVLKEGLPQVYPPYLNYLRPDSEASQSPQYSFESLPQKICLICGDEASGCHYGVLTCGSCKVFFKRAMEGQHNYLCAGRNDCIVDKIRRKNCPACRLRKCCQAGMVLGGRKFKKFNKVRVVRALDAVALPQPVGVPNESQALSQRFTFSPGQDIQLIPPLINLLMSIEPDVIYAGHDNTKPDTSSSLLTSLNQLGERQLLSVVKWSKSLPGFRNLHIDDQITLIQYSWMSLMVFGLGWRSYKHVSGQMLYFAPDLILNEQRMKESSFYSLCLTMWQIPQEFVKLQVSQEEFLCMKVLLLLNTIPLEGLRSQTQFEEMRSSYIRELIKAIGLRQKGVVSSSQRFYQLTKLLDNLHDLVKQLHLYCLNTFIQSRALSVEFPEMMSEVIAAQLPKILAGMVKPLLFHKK
# Outline: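 T47D-derived receptor preparation, cell-free, with tritiated or iodinated radioligand displacement measured by scintillation 18 h post-dosing. Single 25 uM duplicate screen, then concentration series; signal loss relative to DMSO.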
# [1] = target: Glucocorticoid receptor (Homo sapiens) (UniProt P04150); experiment: NVS_NR_hGR: NovaScreen (NVS) Nuclear Receptor Binding Assay for human Glucocorticoid Receptor (GR) (AID 2283363);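 on AC50: activity is loss of specific radioligand binding signal relative to DMSO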
# Sequence of Glucocorticoid receptor (Homo sapiens) (P04150 whole entry, looked up): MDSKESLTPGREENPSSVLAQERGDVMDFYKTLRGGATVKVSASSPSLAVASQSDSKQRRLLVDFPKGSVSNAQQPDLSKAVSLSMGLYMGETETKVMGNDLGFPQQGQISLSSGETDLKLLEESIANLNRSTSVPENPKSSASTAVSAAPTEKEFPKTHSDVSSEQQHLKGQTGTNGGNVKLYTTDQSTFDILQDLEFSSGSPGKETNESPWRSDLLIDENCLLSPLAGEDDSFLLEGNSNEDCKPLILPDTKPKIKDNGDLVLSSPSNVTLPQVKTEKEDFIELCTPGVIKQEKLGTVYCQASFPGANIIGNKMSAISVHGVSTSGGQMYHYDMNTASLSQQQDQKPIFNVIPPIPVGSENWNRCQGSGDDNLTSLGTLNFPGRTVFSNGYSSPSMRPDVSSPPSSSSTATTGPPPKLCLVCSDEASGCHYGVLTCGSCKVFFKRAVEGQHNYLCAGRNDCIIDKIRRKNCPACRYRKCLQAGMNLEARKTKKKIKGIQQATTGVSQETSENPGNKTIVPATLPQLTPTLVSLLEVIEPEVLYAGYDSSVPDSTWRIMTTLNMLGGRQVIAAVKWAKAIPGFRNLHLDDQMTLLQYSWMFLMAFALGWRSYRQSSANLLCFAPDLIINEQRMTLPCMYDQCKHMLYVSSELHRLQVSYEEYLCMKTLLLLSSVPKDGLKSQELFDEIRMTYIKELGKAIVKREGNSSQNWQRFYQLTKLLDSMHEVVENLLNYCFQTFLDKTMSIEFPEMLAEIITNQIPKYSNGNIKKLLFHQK
# Outline: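 Cell-free radioligand displacement assay on extracted human GR, read 16 h after dosing by filter-based scintillation counting. Screened in duplicate at 25 uM, then concentration series for actives; loss of signal versus DMSO baseline.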
# [2] = target: guinea pig Sigma Receptor, Non-selective Binding, SIGMAR1 (gene 100135589) (UniProt Q60492); experiment: NVS_OR_gSIGMA_NonSelective: NovaScreen (NVS) Nuclear Receptor Binding Assay for guinea pig Sigma Receptor, Non-selective Binding (AID 2283367)
# Sequence of guinea pig Sigma Receptor, Non-selective Binding, SIGMAR1 (gene 100135589) (Q60492 whole entry, looked up): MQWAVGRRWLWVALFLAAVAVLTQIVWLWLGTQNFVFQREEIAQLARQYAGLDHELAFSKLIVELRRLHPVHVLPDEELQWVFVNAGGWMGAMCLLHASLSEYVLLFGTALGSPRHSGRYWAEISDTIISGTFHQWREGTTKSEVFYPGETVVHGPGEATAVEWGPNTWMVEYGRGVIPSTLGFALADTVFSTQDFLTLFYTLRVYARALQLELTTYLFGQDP
# Outline: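 Radioligand displacement on guinea pig brain membranes, read by filter-based scintillation counting 1 h after dosing. Loss of signal versus DMSO; initial duplicate single-point screen at 25 uM, actives followed in concentration series.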
# [3] = target: human Serotonin Transporter (SERT), SLC6A4 (gene 6532) (UniProt P31645); experiment: NVS_TR_hSERT: NovaScreen (NVS) Transporter Assay for human Serotonin Transporter (SERT) (AID 2283372)
# Sequence of human Serotonin Transporter (SERT), SLC6A4 (gene 6532) (P31645 whole entry, looked up): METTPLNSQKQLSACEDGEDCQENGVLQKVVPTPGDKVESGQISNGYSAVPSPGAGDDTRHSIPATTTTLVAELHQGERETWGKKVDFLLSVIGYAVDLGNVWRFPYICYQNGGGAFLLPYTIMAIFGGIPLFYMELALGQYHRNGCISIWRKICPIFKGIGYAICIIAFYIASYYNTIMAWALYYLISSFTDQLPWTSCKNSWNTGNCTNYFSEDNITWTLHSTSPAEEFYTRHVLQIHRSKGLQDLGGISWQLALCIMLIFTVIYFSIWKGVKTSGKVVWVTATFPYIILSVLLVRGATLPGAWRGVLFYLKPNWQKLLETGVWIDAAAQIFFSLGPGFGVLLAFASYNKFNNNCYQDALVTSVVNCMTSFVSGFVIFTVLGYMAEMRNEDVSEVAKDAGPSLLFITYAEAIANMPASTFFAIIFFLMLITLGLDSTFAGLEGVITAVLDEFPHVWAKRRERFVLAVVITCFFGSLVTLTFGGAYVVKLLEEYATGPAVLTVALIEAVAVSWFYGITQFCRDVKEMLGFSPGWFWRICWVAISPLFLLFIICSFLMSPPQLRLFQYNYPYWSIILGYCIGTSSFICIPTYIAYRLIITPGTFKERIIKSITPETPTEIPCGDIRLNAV
# Outline: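 Radioligand binding to native SERT in human platelet membranes, read by filter-based scintillation counting 1 h after dosing. Primary screen in duplicate at 25 uM; actives followed up in concentration series; loss of signal versus DMSO baseline.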
# [4] = target: human Dopamine Transporter (DAT), SLC6A3 (gene 6531) (UniProt Q01959); experiment: NVS_TR_hDAT: NovaScreen (NVS) Transporter Assay for human Dopamine Transporter (DAT) (AID 2283374);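 further: activity means loss of bound radioligand signal relative to DMSO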
# Outline: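 Cell-free radioligand displacement binding at human DAT, 1 h after dosing, with filtration and scintillation counting. Primary screen in duplicate at 25 uM, actives then in concentration series. Loss of bound signal versus DMSO scored.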
# [5] = target: rat Serotonin Transporter (SERT), Slc6a4 (gene 25553) (UniProt P31652); experiment: NVS_TR_rSERT: NovaScreen (NVS) Transporter Assay for rat Serotonin Transporter (SERT) (AID 2283375)
# Outline: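 Radioligand displacement, filter scintillation readout; rat forebrain membrane prep, 1 h post-dose. Single-conc 25 uM duplicate screen, then concentration-response on actives. Loss of signal vs DMSO baseline.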
# [6] = target: Estrogen receptor beta (Homo sapiens) (UniProt Q92731); experiment: OT_ER_ERbERb_1440: Odyssey Thera (OT) 24-hour HEK293T Protein-Complementation Assay for Estrogen Receptor-beta/-beta Homodimer (AID 2283380);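 further: scored as signal increase over DMSO baseline for both agonists and antagonists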
# Sequence of Estrogen receptor beta (Homo sapiens) (Q92731 whole entry, looked up, the tested form may be a part): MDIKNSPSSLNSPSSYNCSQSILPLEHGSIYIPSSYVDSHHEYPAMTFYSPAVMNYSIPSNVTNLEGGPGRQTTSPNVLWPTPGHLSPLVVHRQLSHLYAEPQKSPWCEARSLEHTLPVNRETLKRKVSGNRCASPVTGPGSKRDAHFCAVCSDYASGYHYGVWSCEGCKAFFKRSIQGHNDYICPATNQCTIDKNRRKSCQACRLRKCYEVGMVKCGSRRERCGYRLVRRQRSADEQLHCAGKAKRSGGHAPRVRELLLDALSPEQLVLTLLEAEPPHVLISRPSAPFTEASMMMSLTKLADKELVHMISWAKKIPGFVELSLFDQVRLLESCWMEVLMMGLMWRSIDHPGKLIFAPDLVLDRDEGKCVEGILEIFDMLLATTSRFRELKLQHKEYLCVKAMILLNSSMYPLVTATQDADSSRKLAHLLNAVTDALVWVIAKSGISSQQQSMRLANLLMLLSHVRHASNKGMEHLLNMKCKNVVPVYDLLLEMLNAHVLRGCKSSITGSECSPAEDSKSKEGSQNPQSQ
# Outline: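 HEK293T cells stably expressing ER beta LBD (aa 310-547) homodimer fragment-complementation reporter, dosed 24 h. Cells formaldehyde-fixed, Draq5-stained; gain in nuclear (agonist) or nuclear plus cytoplasmic (antagonist) fluorescence versus DMSO read by laser scanning cytometry.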
# [7] = target: Estrogen receptor (Homo sapiens) (UniProt P03372); experiment: OT_ERa_GFPERaERE_0480: Odyssey Thera (OT) 8-hour HeLa Transcription Induction Assay for Estrogen Receptor (AID 2283381; active means hit-call score of the fitted dose curve at least 0.9, where 1 is the maximum; inactive means score below 0.9)
# Sequence of Estrogen receptor (Homo sapiens) (P03372 whole entry, looked up): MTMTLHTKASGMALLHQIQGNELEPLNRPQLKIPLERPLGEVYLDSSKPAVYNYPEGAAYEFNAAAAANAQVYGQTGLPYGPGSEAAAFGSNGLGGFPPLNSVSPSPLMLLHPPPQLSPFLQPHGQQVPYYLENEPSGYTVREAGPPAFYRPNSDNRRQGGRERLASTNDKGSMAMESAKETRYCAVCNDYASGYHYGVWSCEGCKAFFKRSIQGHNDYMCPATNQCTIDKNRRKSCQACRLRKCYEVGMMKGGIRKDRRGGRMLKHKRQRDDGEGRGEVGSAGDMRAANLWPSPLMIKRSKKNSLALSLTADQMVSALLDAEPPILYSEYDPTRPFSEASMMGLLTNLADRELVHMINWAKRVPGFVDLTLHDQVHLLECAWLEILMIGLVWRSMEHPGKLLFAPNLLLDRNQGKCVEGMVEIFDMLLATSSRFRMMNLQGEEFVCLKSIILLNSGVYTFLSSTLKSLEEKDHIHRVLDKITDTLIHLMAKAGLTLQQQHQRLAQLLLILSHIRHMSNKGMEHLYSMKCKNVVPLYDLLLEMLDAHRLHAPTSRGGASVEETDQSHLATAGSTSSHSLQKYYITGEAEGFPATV
# Outline: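 Fluorescent reporter signal, imaged by microscopy and scored with image-analysis algorithms, was taken 8 h after chemical dosing of HeLa cells; activity was fitted upward relative to DMSO.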
# [8] = target: Retinoic acid receptor alpha (Homo sapiens) (UniProt P10276); experiment: NVS_NR_hRAR_Antagonist: NovaScreen (NVS) Nuclear Receptor Binding Assay for human Retinoic Acid Alpha Receptor Antagonism (RAR) (AID 2283358)
# Sequence of Retinoic acid receptor alpha (Homo sapiens) (P10276 whole entry, looked up): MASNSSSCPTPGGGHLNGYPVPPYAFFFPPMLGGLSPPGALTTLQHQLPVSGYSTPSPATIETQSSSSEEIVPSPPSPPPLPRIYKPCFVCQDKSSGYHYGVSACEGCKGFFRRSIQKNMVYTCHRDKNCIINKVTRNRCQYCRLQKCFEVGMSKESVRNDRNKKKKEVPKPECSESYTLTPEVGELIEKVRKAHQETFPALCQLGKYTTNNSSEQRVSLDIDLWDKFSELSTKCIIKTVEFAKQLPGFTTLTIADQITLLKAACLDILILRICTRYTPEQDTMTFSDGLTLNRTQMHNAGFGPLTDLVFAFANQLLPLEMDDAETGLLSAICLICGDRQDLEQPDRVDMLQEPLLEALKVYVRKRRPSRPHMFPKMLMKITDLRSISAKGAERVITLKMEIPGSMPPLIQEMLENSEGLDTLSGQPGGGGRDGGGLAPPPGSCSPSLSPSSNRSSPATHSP
# Outline: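 Cell-free TR-FRET binding assay with extracted human RARalpha in antagonist mode, read 2 h after dosing. Loss of signal was fitted relative to DMSO; the primary screen used 25 uM in duplicate, with concentration series on follow-up.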
# [9] = system: guinea pig Dopamine Transporter (DAT), gene 100714898; experiment: NVS_TR_gDAT: NovaScreen (NVS) Transporter Assay for guinea pig Dopamine Transporter (DAT) (AID 2283369);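 further: active compounds lower bound radioligand signal relative to DMSO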
# Outline: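 Cell-free striatal membrane prep (guinea pig), 2 h exposure, filtration + scintillation readout of radioligand binding. Single-point 25 uM duplicate; actives rerun singleton, top conc 50 uM.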
# [10] = target: mouse Estrogen Receptor alpha (Era), Esr1 (gene 13982) (UniProt P19785); experiment: NVS_NR_mERa: NovaScreen (NVS) Nuclear Receptor Binding Assay for mouse Estrogen Receptor alpha (Era) (AID 2283378);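 further: hit means loss of bound radioligand signal relative to DMSO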
# Outline: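 Filter scintillation counts of bound radioligand, measured 18 h post-dose, gave the readout; decreased signal relative to DMSO controls indicated displacement from mouse Era. Primary screen ran in duplicate at 25 uM; active chemicals were retested across concentrations.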
# [11] = target: Nuclear receptor subfamily 1 group I member 2 (Homo sapiens) (UniProt O75469); experiment: NVS_NR_hPXR: NovaScreen (NVS) Nuclear Receptor Binding Assay for human Pregnane X Receptor (PXR) (AID 2283365);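 further: a drop in FRET signal versus DMSO baseline means the compound binds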
# Outline: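 TR-FRET signal read at 2 h in a cell-free human PXR binding format. DMSO served as negative control and baseline; activity scored as signal loss. Single-concentration duplicate screen (25 uM), then concentration-response follow-up.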
# [12] = system: rat Norepinephrine Transporter (NET), gene 83511; experiment: NVS_TR_rNET: NovaScreen (NVS) Transporter Assay for rat Norepinephrine Transporter (NET) (AID 2283373)
# Outline: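 Rat forebrain membranes; radioligand binding measured by filter-based scintillation counting 1 hour after dosing. Loss of specific binding versus DMSO baseline scored; primary screen in duplicate at 25 uM, actives followed up in concentration series.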
# [13] = target: human Norepinephrine Transporter (NET), SLC6A2 (gene 6530) (UniProt P23975); experiment: NVS_TR_hNET: NovaScreen (NVS) Transporter Assay for human Norepinephrine Transporter (NET) (AID 2283377);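 further: displacement of radioligand from human NET seen as loss of scintillation signal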
# Sequence of human Norepinephrine Transporter (NET), SLC6A2 (gene 6530) (P23975 whole entry, looked up): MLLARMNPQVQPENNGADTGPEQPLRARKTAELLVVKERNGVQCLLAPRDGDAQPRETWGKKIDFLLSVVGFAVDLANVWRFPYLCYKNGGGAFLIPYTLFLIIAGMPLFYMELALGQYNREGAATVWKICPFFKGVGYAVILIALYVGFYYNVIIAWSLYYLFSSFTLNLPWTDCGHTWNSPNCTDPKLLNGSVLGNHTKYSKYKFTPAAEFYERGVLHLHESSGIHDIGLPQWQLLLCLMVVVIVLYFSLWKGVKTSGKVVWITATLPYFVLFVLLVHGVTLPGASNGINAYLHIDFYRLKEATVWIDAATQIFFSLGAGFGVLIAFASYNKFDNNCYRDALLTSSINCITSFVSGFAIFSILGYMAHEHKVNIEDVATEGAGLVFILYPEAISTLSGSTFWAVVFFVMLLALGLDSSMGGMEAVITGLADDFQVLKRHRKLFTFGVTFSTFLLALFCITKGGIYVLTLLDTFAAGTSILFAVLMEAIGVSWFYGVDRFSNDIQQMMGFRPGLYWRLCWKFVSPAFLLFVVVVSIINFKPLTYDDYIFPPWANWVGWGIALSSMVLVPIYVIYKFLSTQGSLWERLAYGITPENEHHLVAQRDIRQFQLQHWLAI
# Outline: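 Cell-free radioligand binding using CHO-derived membrane protein expressing human NET, read by filter scintillation counting 1 h after dosing; loss of signal vs DMSO. Initial duplicate screen at 25 uM, actives retested in concentration series.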
# [14] = target: Agonist Androgen Response Element (ARE), AR (gene 367) (UniProt P10275); experiment: OT_AR_ARELUC_AG_1440: Odyssey Thera (OT) 24-hour CHO-K1 Luciferase Assay for Agonist Androgen Response Element (ARE) (AID 2283379)
# Outline: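 CHO-K1 cells carrying an ARE-driven luciferase reporter were exposed to compounds for 24 h. Luminescence was then read after adding a D-luciferin/ATP mix, and activity was scored as a gain in signal over DMSO vehicle.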
# [15] = target: rat Androgen Receptor (AR), Ar (gene 24208) (UniProt P15207); experiment: NVS_NR_rAR: NovaScreen (NVS) Nuclear Receptor Binding Assay for rat Androgen Receptor (AR) (AID 2283366)
# Outline: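 Cell-free radioligand binding on extracts of prostate from testosterone-pretreated rats, read by filter-based scintillation counting 18 h after dosing. Loss of bound signal fitted positively versus DMSO; primary screen in duplicate at 25 uM, actives followed up in concentration series.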
# [16] = target: Norway rat Vesicular Monoamine Transporter (VMAT2), neurotransmitter transporter, Slc18a2 (gene 25549) (UniProt Q01827); experiment: NVS_TR_rVMAT2: NovaScreen (NVS) Transporter Assay for Norway rat Vesicular Monoamine Transporter (VMAT2), neurotransmitter transporter (AID 2283376);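 further: actives lower the bound radioligand signal below the DMSO level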
# Outline: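 Radioligand displacement binding on rat forebrain tissue preparation, filter-based scintillation read-out 1 hour after dosing. Primary screen in duplicate at 25 uM, then concentration series for actives; loss of signal versus DMSO.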
smiles,measurement,setting,value
COP(=S)(OC)Oc1ccc([N+](=O)[O-])c(C)c1,AC50,PGR (gene 5241),4.97 µM (active)
same,AC50,[1],9.62 µM (active)
same,AC50,[2],3.93 µM (active)
same,AC50,[3],1.99 µM (active)
same,AC50,[4],4.96 µM (active)
same,AC50,[5],3.37 µM (active)
same,outcome,[6],inactive
same,outcome,[7],inactive
N#CN=C1SCCN1Cc1ccc(Cl)nc1,outcome,[2],inactive
same,outcome,[7],inactive
OC(c1ccc(Cl)cc1)(c1ccc(Cl)cc1)C(Cl)(Cl)Cl,outcome,[8],inactive
same,AC50,[1],6.9 µM (active)
same,outcome,[9],inactive
same,AC50,[4],8.54 µM (active)
same,outcome,[10],inactive
same,AC50,[6],12.3 µM (active)
same,outcome,[7],inactive
CCCN(CC)CC1COC2(CCC(C(C)(C)C)CC2)O1 (stereo not drawn),outcome,[1],inactive
same,outcome,[11],inactive
same,AC50,[2],0.0101 µM (active)
same,outcome,[6],inactive
same,outcome,[7],inactive
CCN(CC)C(=O)C(C)Oc1cccc2ccccc12 (stereo not drawn),AC50,[2],18.8 µM (active)
same,AC50,[4],10.4 µM (active)
same,outcome,[6],inactive
same,outcome,[7],inactive
CC1(C)CON(Cc2ccccc2Cl)C1=O,AC50,[2],15.2 µM (active)
same,AC50,[4],6.47 µM (active)
same,outcome,[6],inactive
same,outcome,[7],inactive
Cn1c(-c2ccccc2)cc(-c2ccccc2)[n+]1C,AC50,[2],0.133 µM (active)
same,outcome,[12],inactive
same,AC50,[13],2.75 µM (active)
same,outcome,[6],inactive
same,outcome,[7],inactive
O=c1n(Cl)c(=O)n(Cl)c(=O)n1Cl,outcome,[8],inactive
same,outcome,[6],inactive
same,outcome,[7],inactive
CSC(=O)c1c(C(F)F)nc(C(F)(F)F)c(C(=O)SC)c1CC(C)C,outcome,[2],inactive
same,outcome,[4],inactive
same,AC50,[6],21.5 µM (active)
same,outcome,[7],inactive
CNC(=O)Oc1cccc2ccccc12,outcome,[8],inactive
same,outcome,PGR (gene 5241),inactive
same,outcome,[3],inactive
same,AC50,[5],7.36 µM (active)
same,outcome,[10],inactive
same,outcome,[7],inactive
CCNP(=S)(OC)O/C(C)=C/C(=O)OC(C)C (stereo not drawn),outcome,[11],inactive
same,outcome,[6],inactive
same,outcome,[7],inactive
COCc1cnc(C2=NC(C)(C(C)C)C(=O)N2)c(C(=O)O)c1 (stereo not drawn),outcome,[8],inactive
same,outcome,[14],inactive
same,outcome,[6],inactive
same,outcome,[7],inactive
CS(=O)(=O)c1cc(C(F)(F)F)ccc1C(=O)c1cnoc1C1CC1,outcome,[8],inactive
same,outcome,[6],inactive
same,outcome,[7],inactive
Cc1c(COC(=O)[C@@H]2[C@H](/C=C(\Cl)C(F)(F)F)C2(C)C)cccc1-c1ccccc1,outcome,[8],inactive
same,outcome,PGR (gene 5241),inactive
same,AC50,[13],0.345 µM (active)
same,outcome,[6],inactive
same,outcome,[7],inactive
CCCCC(O)(Cn1cncn1)c1ccc(Cl)cc1Cl (stereo not drawn),outcome,PGR (gene 5241),inactive
same,AC50,[1],1.29 µM (active)
same,outcome,[15],inactive
same,AC50,[4],2.25 µM (active)
same,AC50,[16],15 µM (active)
same,AC50,[13],13.3 µM (active)
same,outcome,[14],inactive
same,outcome,[6],inactive
same,outcome,[7],inactive
CC1(C)C(C=C(Cl)Cl)C1C(=O)OC(C#N)c1cccc(Oc2ccccc2)c1 (stereo not drawn),outcome,[8],inactive
same,outcome,PGR (gene 5241),inactive
same,outcome,[1],inactive
same,AC50,[9],9.19 µM (active)
same,AC50,[4],6.48 µM (active)
same,AC50,[13],12.2 µM (active)
same,outcome,[6],inactive
same,outcome,[7],inactive
CN=C=S,outcome,[8],inactive
same,outcome,PGR (gene 5241),inactive
CCOc1nc(F)cc2nc(S(=O)(=O)Nc3c(Cl)cccc3Cl)nn12,outcome,[3],inactive
same,outcome,[5],inactive
Cc1cc(C)nc(Nc2ccccc2)n1,AC50,[12],6.21 µM (active)
C=C(C)CN(CC)c1c([N+](=O)[O-])cc(C(F)(F)F)cc1[N+](=O)[O-],outcome,[5],inactive
CC1(C)CCC(=Cc2ccc(Cl)cc2)C1(O)Cn1cncn1 (stereo not drawn),outcome,[10],inactive
COC(=O)NC(=S)Nc1ccccc1NC(=S)NC(=O)OC,outcome,[10],inactive
